Among the data in PubChem BioAssay are inhibition values, retold here.

The source made the active and inactive calls. No rule for the calls is given here.

Chain of Pantothenate synthetase (Mycobacterium tuberculosis (strain ATCC 25618 / H37Rv)) (P9WIL5 whole entry, looked up): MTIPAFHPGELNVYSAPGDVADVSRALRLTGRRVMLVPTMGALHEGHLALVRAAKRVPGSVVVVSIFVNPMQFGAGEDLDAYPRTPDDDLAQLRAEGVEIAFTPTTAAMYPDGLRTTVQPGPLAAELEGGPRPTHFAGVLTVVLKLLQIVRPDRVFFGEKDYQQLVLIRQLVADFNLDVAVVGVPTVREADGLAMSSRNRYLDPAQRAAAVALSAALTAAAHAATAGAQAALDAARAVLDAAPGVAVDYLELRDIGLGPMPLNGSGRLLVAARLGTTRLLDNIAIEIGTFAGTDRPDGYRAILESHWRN

This test addresses Pantothenate synthetase (Mycobacterium tuberculosis (strain ATCC 25618 / H37Rv)) (UniProt P9WIL5). Briefly: Recombinant Mtb pantothenate synthetase (PanC) inhibitors, coupled enzyme, confirmatory (AID 375).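 Also: 0% = full reaction with vehicle and 100% = no enzyme background.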 The following applies: coupled enzyme assay; at 10 µM, hits give high values.
For the compound `Cc1ccc2[nH]cc(C(=O)CN3CCC4(CC3)OCCO4)c2c1`, the inhibition is 0% (inactive). In the case of `CCCCc1c(O)nc(SCC(=O)c2ccccc2)[nH]c1=O`, the inhibition is 0% (inactive). With `C/C(=C\c1cc(C(=O)O)c(C)o1)CO` the figure was 0% (inactive); with `COc1ccc(CCNC(=O)c2ccc(N3CCCC3=O)cc2)cc1OC`, 0% (inactive); with `CC1(C)CC(=O)C2=C(C1)Nc1nc(SCCN3CCOCC3)[nH]c(=O)c1C2c1cccs1` (stereo not given), 2% (inactive). Then `O=c1oc2c3c4c(cc2s1)CCCN4CCC3`, with 0% (inactive); and `COc1cccc(C2CC(=O)Nc3cc4c(cc32)OCCO4)c1OC(C)C` (stereo not given), with 1% (inactive); and `CCc1ccc2nc(NC(=O)CSCc3c(C)noc3C)sc2c1`, with 6% (inactive). On to `CC1NC2(C(=O)N(Cc3ccccc3)c3ccccc32)C2C(=O)N(c3ccccc3)C(=O)C12` (stereo not given), for which the inhibition is 0% (inactive). For `COc1ccc(N2C(=O)CC(N3CCN(c4ccccc4F)CC3)C2=O)cc1` (stereo not given), the inhibition is 0% (inactive). As to `Nc1nc(N2CCN(C/C=C/c3ccccc3)CC2)nc2ccccc12`, the inhibition was 7% (inactive). `O=C(c1cnn2c(C(F)F)cc(C3CC3)nc12)N1CCOCC1`: the inhibition is 1% (inactive).

Turning to `COc1ccccc1-c1nc(SCc2ccccn2)n[nH]1`, the inhibition is 0% (inactive).

Regarding `COc1ccc(CNCC(=O)Nc2cc(C)nn2-c2nc(C)cc(C)n2)cc1OC`, the inhibition was 0% (inactive). As to `COc1ccc(N2CCN(C(=O)CSc3ncnc4c3cnn4-c3ccccc3C)CC2)cc1`, the inhibition was 0% (inactive).

For `CC1(C)CC(=O)C2=C(C1)NC(=O)CC2C(=O)NCc1ccc(F)cc1` (stereo not given), the inhibition was 0% (inactive). Then `CCN1CCN(C(=O)c2cn(CC)c3ccc(S(=O)(=O)N(C)C)cc3c2=O)CC1`, with 0% (inactive).

With `Cc1nc(Nc2nc(=O)c3ccccc3n2C)nc2c(C)cccc12`, the inhibition is 0% (inactive). For the compound `CN1CCCN=C1COC(=O)C(O)(c1ccccc1)C1CCCCC1` (stereo not given), the inhibition was 0% (inactive). For the compound `CC(C)NC(=O)CSc1nnc(-c2ccc(C(C)(C)C)cc2)n1C`, the inhibition is 1% (inactive). Then `CC(C)N=c1cc2n(-c3ccc(Cl)cc3)c3ccccc3nc-2cc1Nc1ccc(Cl)cc1`, with 0% (inactive); and `CCSc1nnc(NC(=O)CSc2ncccn2)s1`, with 0% (inactive); and `CCC(C)NCC(O)COCc1ccc(Cl)cc1` (stereo not given), with 4% (inactive). Take `CC1CCC(NC(=O)Cn2ncc3ccccc32)CC1` (stereo not given): the inhibition is 0% (inactive). Then `Cc1ccc(C2CC(c3cccc(Br)c3)Nc3nnnn32)cc1` (stereo not given), with 1% (inactive). Then `Cc1ccc(NC(=O)N2CCC(c3nc4c(nnn4Cc4cccc(Cl)c4)c(=O)[nH]3)CC2)cc1`, with 0% (inactive). Take `CCOC(=O)C1=C(CN2CCOCC2)NC(=O)NC1c1cc(C)ccc1C` (stereo not given): the inhibition is 2% (inactive). Then `O=C(NCc1ccco1)c1c2c(nc3ccccc13)CCC2`, with 0% (inactive); and `CCCCOCCCNC(=O)COc1ccccc1`, with 1% (inactive). Turning to `O=C(CSc1nnc(Cn2c(=O)sc3ccccc32)n1-c1ccccc1)NCC1CCCO1` (stereo not given), the inhibition is 0% (inactive). In the case of `CCCNC(=O)NS(=O)(=O)c1ccc(Cl)cc1`, the inhibition was 5% (inactive). With `CC(=O)c1ccc(OC(=O)c2cccs2)cc1` the figure was 0% (inactive); with `CCn1c(CNc2ccc(OC)cc2)nnc1SCC(=O)c1ccc(OC)cc1`, 0% (inactive); with `O=C(Nc1ccc(F)cc1F)NC1CC(=O)N(Cc2ccccc2)C1` (stereo not given), 1% (inactive). For `C=CCOc1ccccc1/C=c1\sc2nc(=O)c(C)nn2c1=O`, the inhibition was 0% (inactive). Consider `Cc1cc(NC(=O)CCCN2C(=O)c3cccnc3C2=O)no1`, for which the inhibition was 0% (inactive). For `O=C(Nc1ccccn1)NC(C(F)(F)F)C(F)(F)F`, the inhibition was 0% (inactive). With `CCn1nnc(NC(=O)c2ccc(-c3ccc(Cl)cc3)o2)n1` the figure was 2% (inactive). Take `OC(CN1CCN(c2ccccn2)CC1)Cn1c2ccccc2c2ccccc21` (stereo not given): the inhibition was 0% (inactive). With `O=C(Nc1ccc(N2C(=O)C3C4C=CC(C4)C3C2=O)cc1)Nc1cccnc1` (stereo not given) the figure was 0% (inactive).

As usually defined, the inhibition is the share of the control response that was lost under treatment.
